Laboratory results as given in PubChem BioAssay AID1159580 (chemical genetic matrix, 2015).
About 2,000 (36%) of roughly 5,500 compounds were called active. Another 18% or so got no clear call; they are omitted. No stated cut-off is given here; in the data, active means normalized growth mostly below about 0.91 (no sharp cut-off); inconclusive means no clear call, values can overlap the other calls; inactive means mostly above about 0.92. The list shows a part of the results.

Experiment: chemical genetic growth profiling, strain panel (AID 1159580);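 further: tested at 20 µM; growth read once vehicle control cultures reached saturation at 30 °C; 1 = growth at the plate median or of vehicle wells; lower values mean less growth of the strain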
Conditions: S. cerevisiae deletion strains, growth OD

Measured: normalized growth

CC(C)C(C)/C=C/C(C)[C@H]1CCC2C3=CCC4CC(=O)CC[C@]4(C)C3CC[C@@]21C (some centres not stated)
inactive: locus YAL013W, strain DEP1, hits give low values 1.04 | locus YAL021C, strain ccr4, hits give low values 0.999 | locus YAL026C, strain drs2, hits give low values 1 | locus YAL030W, strain snc1, hits give low values 1 | locus YBL061C, strain skt5, hits give low values 1 | locus YBR009C, strain hhf1, hits give low values 0.981 | locus YBR021W, strain FUR4, hits give low values 1 | locus YBR023C, strain chs3, hits give low values 0.995 | locus YBR171W, strain sec66, hits give low values 0.986 | locus YBR229C, strain ROT2, hits give low values 1.02 | locus YBR231C, strain swc5, hits give low values 1.03 | locus YBR279W, strain paf1, hits give low values 1 | locus YCL011C, strain gbp2, hits give low values 1.01 | locus YCL016C, strain dcc1, hits give low values 1.01 | locus YCL029C, strain bik1, hits give low values 1.02 | locus YCL061C, strain MRC1, hits give low values 1.01 | locus YCL069W, strain vba3, hits give low values 0.996 | locus YCR088W, strain abp1, hits give low values 1 | locus YDL005C, strain med2, hits give low values 1 | locus YDL035C, strain GPR1, hits give low values 0.992 | locus YDL040C, strain nat1, hits give low values 1 | locus YDL074C, strain BRE1, hits give low values 1 | locus YDL101C, strain DUN1, hits give low values 1.01 | locus YDL185W, strain tfp1, hits give low values 1.01 | locus YDL192W, strain arf1, hits give low values 0.996 | locus YDR001C, strain nth1, hits give low values 1 | locus YDR069C, strain doa4, hits give low values 0.997 | locus YDR101C, strain arx1, hits give low values 1.03 | locus YDR137W, strain rgp1, hits give low values 0.927 | locus YDR150W, strain NUM1, hits give low values 1.02 | locus YDR159W, strain sac3, hits give low values 1 | locus YDR162C, strain NBP2, hits give low values 0.97 | locus YDR195W, strain ref2 0.928 | locus YDR297W, strain sur2, hits give low values 1 | locus YDR318W, strain mcm21, hits give low values 1.01 | locus YDR334W, strain swr1, hits give low values 1 | locus YDR335W, strain msn5, hits give low values 1.01 | locus YDR388W, hits give low values 1.01 | locus YDR392W, strain spt3, hits give low values 0.941 | locus YDR502C, strain sam2, hits give low values 0.999 | locus YEL003W, strain gim4, hits give low values 1.01 | locus YEL037C, strain rad23, hits give low values 1 | locus YEL061C, strain CIN8 (second series), hits give low values 1.01 | locus YEL061C, strain CIN8, hits give low values 1.01 | locus YER015W, strain faa2, hits give low values 1 | locus YER016W, strain bim1, hits give low values 1 | locus YER110C, hits give low values 1.01 | locus YER111C, strain swi4, hits give low values 1 | locus YER155C, strain BEM2 (second series), hits give low values 0.984 | locus YER155C, strain BEM2, hits give low values 1.03 | locus YER167W, strain BCK2, hits give low values 1.03 | locus YFR010W, strain ubp6, hits give low values 1.01 | locus YGL078C, strain dbp3, hits give low values 0.98 | locus YGL086W, strain mad1, hits give low values 1 | locus YGL167C, strain pmr1, hits give low values 0.995 | locus YGL173C, strain kem1, hits give low values 0.995 | locus YGL227W, strain vid30, hits give low values 1 | locus YGL240W, strain doc1, hits give low values 0.999 | locus YGL248W, strain PDE1, hits give low values 1.01 | locus YGL253W, strain hxk2, hits give low values 1.01 | locus YGR078C, strain PAC10, hits give low values 1.01 | locus YGR135W, strain pre9, hits give low values 1 | locus YGR252W, strain gcn5, hits give low values 0.985 | locus YHR013C, strain ard1, hits give low values 0.968 | locus YHR027C, strain rpn1, hits give low values 1.01 | locus YHR030C, strain SLT2, hits give low values 1.03 | locus YHR079C, strain IRE1 (second series), hits give low values 1.01 | locus YHR094C, strain hxt1, hits give low values 1.02 | locus YHR129C, strain ARP1, hits give low values 1.02 | locus YHR142W, strain chs7, hits give low values 1 | locus YHR200W, strain rpn10, hits give low values 1.01 | locus YIL066C, strain RNR3, hits give low values 1.01 | locus YIL073C, strain SPO22, hits give low values 1.02 | locus YIL125W, strain kgd1, hits give low values 1.01 | locus YIR030C, strain dcg1, hits give low values 1.02 | locus YJL092W, strain hpr5, hits give low values 1.01 | locus YJL095W, strain BCK1 (second series), hits give low values 1.01 | locus YJL095W, strain BCK1, hits give low values 1.02 | locus YJL115W, strain asf1, hits give low values 0.99 | locus YJL129C, strain trk1, hits give low values 0.998 | locus YJL134W, strain LCB3, hits give low values 1.02 | locus YJL154C, strain vps35, hits give low values 1.01 | locus YJL164C, strain tpk1, hits give low values 0.998 | locus YJL166W, strain qcr8, hits give low values 1.01 | locus YJL168C, strain set2, hits give low values 1 | locus YJL187C, strain SWE1 (second series), hits give low values 1.01 | locus YJL187C, strain SWE1, hits give low values 1 | locus YJR043C, strain POL32, hits give low values 1.02 | locus YJR075W, strain HOC1, hits give low values 1.03 | locus YKL009W, strain mrt4, hits give low values 0.95 | locus YKL068W, hits give low values 1.01 | locus YKL085W, strain MDH1 (second series), hits give low values 1.02 | locus YKL085W, strain MDH1, hits give low values 1.02 | locus YKL160W, strain elf1, hits give low values 1.01 | locus YKR001C, strain vps1, hits give low values 1.01 | locus YKR026C, strain gcn3, hits give low values 0.971 | locus YKR091W, strain srl3, hits give low values 1.01 | locus YLL001W, strain dnm1, hits give low values 0.997 | locus YLL026W, hits give low values 1 | locus YLL041C, strain sdh2, hits give low values 1 | locus YLR027C, strain aat2, hits give low values 1.01 | locus YLR039C, strain RIC1, hits give low values 0.968 | locus YLR058C, strain SHM2, hits give low values 1.02 | locus YLR102C, strain apc9, hits give low values 1.01 | locus YLR221C, strain rsa3, hits give low values 1.01 | locus YLR258W, strain gsy2, hits give low values 1 | locus YLR262C, strain YPT6 (second series), hits give low values 0.895 | locus YLR262C, strain YPT6, hits give low values 0.952 | locus YLR268W, strain sec22, hits give low values 1 | locus YLR320W, strain mms22, hits give low values 0.965 | locus YLR330W, strain CHS5, hits give low values 1.03 | locus YLR342W, strain FKS1 (second series), hits give low values 1.03 | locus YLR342W, strain FKS1, hits give low values 1 | locus YLR357W, strain rsc2, hits give low values 0.978 | locus YLR370C, strain arc18, hits give low values 0.998 | locus YLR371W, strain rom2, hits give low values 1.01 | locus YLR384C, strain iki3, hits give low values 0.997 | locus YLR418C, strain cdc73, hits give low values 1.03 | locus YML016C, strain PPZ1, hits give low values 1.02 | locus YML032C, strain rad52, hits give low values 1 | locus YML120C, strain ndi1, hits give low values 1.01 | locus YML124C, strain tub3, hits give low values 1.02 | locus YMR058W, strain fet3, hits give low values 1.01 | locus YMR078C, strain ctf18, hits give low values 1.02 | locus YMR125W, strain sto1, hits give low values 1.01 | locus YMR129W, hits give low values 0.999 | locus YMR205C, strain PFK2, hits give low values 0.976 | locus YMR223W, strain ubp8, hits give low values 0.986 | locus YMR231W, strain pep5, hits give low values 0.999 | locus YMR307W, strain GAS1, hits give low values 1.2 | locus YNL067W, strain RPL9B, hits give low values 1.02 | locus YNL071W, strain lat1, hits give low values 1.01 | locus YNL209W, strain ssb2, hits give low values 1.01 | locus YNL233W, strain BNI4, hits give low values 1.03 | locus YNL248C, strain rpa49, hits give low values 0.995 | locus YNL250W, strain rad50, hits give low values 1.01 | locus YNL271C, strain bni1, hits give low values 1 | locus YNL298W, strain CLA4, hits give low values 0.991 | locus YNL307C, strain MCK1, hits give low values 1.02 | locus YNL322C, strain KRE1 (second series), hits give low values 0.996 | locus YNR049C, strain mso1, hits give low values 1 | locus YNR052C, strain pop2, hits give low values 0.971 | locus YOL012C, strain htz1 1.52 | locus YOL147C, strain pex11, hits give low values 1.01 | locus YOR001W, strain rrp6, hits give low values 1 | locus YOR061W, strain CKA2, hits give low values 1.02 | locus YOR069W, strain VPS5, hits give low values 1.02 | locus YOR070C, strain gyp1, hits give low values 1 | locus YOR080W, strain dia2, hits give low values 1 | locus YOR083W, strain WHI5, hits give low values 1.01 | locus YOR106W, strain vam3, hits give low values 0.995 | locus YOR136W, strain idh2, hits give low values 1 | locus YOR144C, strain elg1, hits give low values 1.01 | locus YOR184W, strain ser1, hits give low values 1 | locus YOR265W, strain rbl2, hits give low values 0.999 | locus YOR270C, strain vph1, hits give low values 1.04 | locus YOR290C, strain snf2, hits give low values 0.936 | locus YOR316C, strain cot1, hits give low values 1.01 | locus YPL051W, strain arl3, hits give low values 1.03 | locus YPL078C, strain atp4, hits give low values 1 | locus YPL106C, strain sse1, hits give low values 1.01 | locus YPL240C, strain hsp82, hits give low values 0.998 | locus YPR119W, strain clb2, hits give low values 1.02 | locus YPR141C, strain kar3, hits give low values 1.01 | locus YPR163C, strain tif3, hits give low values 1.01 | locus YPR167C, strain met16, hits give low values 1.01 | strain wtn01, hits give low values 0.991
